The assay deals with Pantothenate synthetase (Mycobacterium tuberculosis (strain ATCC 25618 / H37Rv)) (UniProt P9WIL5). Description: Recombinant Mtb pantothenate synthetase (PanC) inhibitors, coupled enzyme, confirmatory (AID 375).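 Note: 0% = full reaction with vehicle and 100% = no enzyme background.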 Conditions: coupled enzyme assay; at 10 µM, stronger effect = higher value.

Molecules are shown by their SMILES. The source made the active and inactive calls. The rule behind the calls is not given here.

Chain of Pantothenate synthetase (Mycobacterium tuberculosis (strain ATCC 25618 / H37Rv)) (P9WIL5 whole entry, looked up): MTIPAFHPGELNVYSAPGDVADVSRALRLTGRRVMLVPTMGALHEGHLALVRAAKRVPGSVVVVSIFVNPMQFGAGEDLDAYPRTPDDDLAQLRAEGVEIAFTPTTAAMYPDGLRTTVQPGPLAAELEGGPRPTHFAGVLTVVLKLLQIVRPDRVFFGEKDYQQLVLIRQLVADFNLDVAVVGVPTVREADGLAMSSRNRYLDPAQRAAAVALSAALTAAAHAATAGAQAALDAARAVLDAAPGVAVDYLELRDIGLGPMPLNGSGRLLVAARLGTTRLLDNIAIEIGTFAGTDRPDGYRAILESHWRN

Take `CC(NO)C(C)(C)NO` (stereo unspecified): the inhibition (usually the change of the read-out against control, counted positive when it falls) is 8% (inactive).

Turning to `CC1=C(C(=O)Nc2ccccc2)C(c2ccco2)C(C#N)=C(SCC(=O)Nc2cccc(C)c2C)N1` (stereo unspecified), the inhibition is 1% (inactive).

As for `Cc1cccc2cc(C#N)c(SCCN3CCCCC3)nc12`, the inhibition was 0% (inactive).

Take `Cn1c(-c2ccc(C(C)(C)C)cc2)n[nH]c1=S`: the inhibition was 0% (inactive).

Regarding `O=C(NC(C(=O)c1ccccc1)n1ccc(=O)[nH]c1=O)c1ccccc1` (stereo unspecified), the inhibition was 0% (inactive).

Turning to `O=C(CCS(=O)(=O)c1cccc2nonc12)Nc1cccc2c1CCCC2`, the inhibition was 1% (inactive).

On to `O=C1c2ccccc2C(Nc2ccc3nc(-c4cccnc4)[nH]c3c2)N1Cc1ccco1` (stereo unspecified), for which the inhibition is 0% (inactive).

With `Cc1nc2ccc(S(=O)(=O)NC(C(=O)Nc3nccs3)C(C)C)cc2s1` (stereo unspecified), the inhibition is 0% (inactive).

On to `CC(=O)Nc1ccc(NC(=O)c2ccccc2F)cc1`, for which the inhibition is 0% (inactive).

Regarding `COc1ccc(CCN2CCC(Nc3nc4ccccc4n3Cc3ccc(F)cc3)CC2)cc1`, the inhibition is 2% (inactive).

Regarding `O=S(=O)(NCC(c1cccnc1)N1CCN(c2ccccc2)CC1)c1cc(F)ccc1F` (stereo unspecified), the inhibition was 0% (inactive).

Consider `COc1cc(S(=O)(=O)N2CCC(N3CCCCC3)CC2)ccc1-n1cnnn1`, for which the inhibition is 3% (inactive).

Regarding `Cc1nc2ccc(CCO)cc2s1`, the inhibition was 0% (inactive).

As to `COc1ccccc1NC(=O)c1ccc(NC(=O)CSc2nnnn2C)cc1`, the inhibition is 1% (inactive).

Regarding `O=C(Nc1ccon1)c1cc(-c2ccccc2)nc2ccccc12`, the inhibition is 0% (inactive).

Regarding `CC1Cc2ccccc2N1C(=O)c1cnsn1` (stereo unspecified), the inhibition is 0% (inactive).

`Cc1[nH]c(=O)[nH]c(=O)c1S(=O)(=O)Nc1ccc(Oc2ccccc2)cc1`: the inhibition is 6% (inactive).

On to `O=c1c2ccc(-c3nnc4n3-c3ccccc3SC4)cc2nc2n1CCCCC2`, for which the inhibition is 0% (inactive).

For the compound `Cn1c(=O)c2c(ncn2CC(O)CO)n(C)c1=O` (stereo unspecified), the inhibition is 0% (inactive).

In the case of `COC(=O)c1ccc(CSc2nc3ccccc3s2)o1`, the inhibition is 0% (inactive).

For `O=C(C1CC1)N1CCC(c2nc(-c3ccc(S(=O)(=O)NCC4CCCO4)cc3)no2)CC1` (stereo unspecified), the inhibition is 0% (inactive).

Source of the values: PubChem BioAssay.
